Results as given in PubChem BioAssay AID2427 (National Center for Advancing Translational Sciences (NCATS), 2010).
Active and inactive are the calls of the source.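 How the source made its calls: active means melting temperature shift above 3 C; inconclusive means shift above 1 C but not above 3 C; inactive means the rest.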

Each compound was assayed against 15-hydroxyprostaglandin dehydrogenase [NAD(+)] (Homo sapiens) (UniProt P15428) (assay: Thermal Shift Assay for Inhibitors of HPGD (15-Hydroxyprostaglandin Dehydrogenase)). Conditions: Recombinant HPGD thermal shift, SYPRO orange DSF, at 250 µM, stronger effect = higher value.
Sequence of 15-hydroxyprostaglandin dehydrogenase [NAD(+)] (Homo sapiens) (P15428 whole entry, looked up): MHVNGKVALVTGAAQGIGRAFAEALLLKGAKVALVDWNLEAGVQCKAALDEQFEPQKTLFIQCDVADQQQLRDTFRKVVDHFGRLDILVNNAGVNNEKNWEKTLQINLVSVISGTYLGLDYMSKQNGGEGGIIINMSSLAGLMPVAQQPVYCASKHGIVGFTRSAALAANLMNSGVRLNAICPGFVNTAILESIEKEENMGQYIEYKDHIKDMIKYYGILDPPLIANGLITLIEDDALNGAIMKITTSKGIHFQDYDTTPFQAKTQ
Experimental: Assay Overview: Human 15-Hydroxyprostaglandin dehydrogenase (HPGD) catalyzes the inactivation of prostaglandin E2, and plays a major role in cancer biology by antagonizing the oncogenic potential of cyclooxygenase type 2 (COX2). Studies to assess the stability of human 15-PGDH in presence of compounds was performed as described (Niesen et al., 2007) with variations. References 1. Myung SJ, Rerko RM, Yan M, Platzer P, Guda K, Dotson A, Lawrence E, Dannenberg AJ, Lovgren AK, Luo G, Pretlow TP, Newman RA, Willis J, Dawson D, Markowitz SD. 15-Hydroxyprostaglandin dehydrogenase is an in vivo suppressor of colon tumorigenesis. Proc Natl Acad Sci U S A. 2006 Aug 8;103(32):12098-102. 2. Yan M, Rerko RM, Platzer P, Dawson D, Willis J, Tong M, Lawrence E, Lutterbaugh J, Lu S, Willson JK, Luo G, Hensold J, Tai HH, Wilson K, Markowitz SD. 15-Hydroxyprostaglandin dehydrogenase, a COX-2 oncogene antagonist, is a TGF-beta-induced suppressor of human gastrointestinal cancers. Proc Natl Acad Sci U S A. 2004 Dec 14;101(50):17468-73. 3. Yang L, Amann JM, Kikuchi T, Porta R, Guix M, Gonzalez A, Park KH, Billheimer D, Arteaga CL, Tai HH, Dubois R, Carbone DP, Johnson DH. Inhibition of Epidermal Growth Factor Receptor Signaling Elevates 15-Hydroxyprostaglandin Dehydrogenase in Non-Small-Cell Lung Cancer. Cancer Res. 2007 Jun 15;67(12):5587-5593. 4. Niesen FH, Berglund H, Vedadi M: The use of differential scanning fluorimetry to detect ligand interactions that promote protein stability. Nature protocols 2007; 2:2212-2221 NIH Chemical Genomics Center [NCGC] Structural Genomics Consortium [SGC]
HPGD was diluted to a final assay concentration of 1 uM in 100 mM Tris buffer, pH 8.0, containing 0.01% Tween-20 and 1:1000 SYPRO orange dye. The final assay volume is 10 ul, with or without 200 uM of either NAD+ or NADH. Compounds were added 1:5 from appropriate stock solutions in 10% (v/v) DMSO to comprise either 50 or 250 uM final concentrations. Heat denaturation curves were recorded using a RT-PCR instrument (Mx3005p, Agilent) applying a temperature gradient of 2 degree C/min. Analysis of the data was performed using DSF Analysis vers. 2.5 (ftp://ftp.sgc.ox.ac.uk/pub/biophysics) and Prism 5.0 (GraphPad Software, Inc.)
`O=C(c1ccc(COc2ccccc2Br)cc1)N1CCCCC1` was tested, and the thermal shift (delta Tm) was 7.1 C (active).
With `COCCNC(=O)c1nc2c(nnn2Cc2cc(C)ccc2C)c(=O)[nH]1` the thermal shift (delta Tm) was 8.9 C (active).

Same assay, conditions: Recombinant HPGD thermal shift, SYPRO orange DSF, measured here: delta Tm with NADH cofactor, at 250 µM, stronger effect = higher value
Compound `O=C(c1ccc(COc2ccccc2Br)cc1)N1CCCCC1` has a thermal shift (delta Tm) of 10.6 C.
For `COCCNC(=O)c1nc2c(nnn2Cc2cc(C)ccc2C)c(=O)[nH]1`, the thermal shift (delta Tm) was 6.6 C.
